HP1b chromo inh: HP1-beta chromodomain-methylated histone interaction inhibition; AlphaScreen HP1-beta / biotin-H3K9me3 peptide binding; 390,000 compounds, 0.56% hits; Potency, µM (doses to about 114 µM), actives largely listed as inhibitors; P83916; AID 540317; further: nearly all actives have a fitted effect of over 70% in size
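Compound inhibition of the preformed complex between 50 nM HP1-beta and 50 nM biotinylated H3K9me3 peptide was read by AlphaScreen. Buffer was PBS pH 7.4 with 0.01% Tween-20. Incubations ran 30 min at room temperature, with 10 ug/mL donor/acceptor beads.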
JMJD2A Tudor inh: inhibitors of human JMJD2A Tudor domain | 390,000 compounds, 4.4% hits | Potency, µM (top dose mostly 114 µM), most hits filed as inhibitors | AlphaScreen JMJD2A-Tudor / H3K4me3 peptide binding; further: nearly all actives have a fitted effect of over 50% in size
BAZ2B block: blocks human BAZ2B | Q9UIF8 | AlphaScreen BAZ2B-H3K14Ac peptide displacement | Potency, µM (top dose mostly 114 µM), actives largely listed as inhibitors | 360,000 compounds, 4.4% hits | AID 504333; further: nearly all actives have a fitted effect of over 60% in size
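AlphaScreen displacement of biotin-H3(5-23)K14Ac peptide (50 nM final) from BAZ2B (50 nM final) in PBS pH 7.4, 0.01% Tween-20; complex preformed 30 min RT, then compounds (top 110 uM) 30 min RT, beads 20 min dark.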
L3MBTL1 block: blocks human L3MBTL1. 230,000 compounds, 0.66% hits. AlphaScreen L3MBTL1–H3K9me1 peptide binding. Potency, µM (top dose mostly 57.1 µM), usual class: inhibitors. AID 485360. Q9Y468; further: nearly all actives have a fitted effect of over 60% in size
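AlphaScreen assay: L3MBTL1 (50 nM final) was preincubated 30 min at room temperature with biotinylated H3(1-15)K9me1 peptide (75 nM final), then 30 min with library compounds; streptavidin donor and nickel chelate acceptor beads (10 ug/mL final) added, 30 min dark.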
G9a inh: inhibitors of human histone lysine methyltransferase G9a; Potency, µM (series often up to 102 µM), hits mostly inhibitors; 350,000 compounds, 8.8% hits; Q96KQ7; G9a H3K9 monomethylation, AlphaScreen, 2 h; further: nearly all actives have a fitted effect of over 75% in size
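Quantitative HTS format: methyltransferase activity on a biotin-tagged H3K9 peptide is measured by AlphaScreen, using a rabbit anti-monomethyl-H3K9 antibody with streptavidin donor and anti-IgG acceptor beads. Final levels are 20 nM enzyme, 500 nM peptide, 20 uM SAM; 2 h RT.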
Numbers stand for hits; . = inactive; ? = inconclusive; / = not tested or not shown; [ ] = remark or other dose. Shown are actives, neighbours in structure and some others; about 11% of the full set was active somewhere. The call rests on the fitted dose curve; in most records, active means well fitted inhibition curve with a large enough effect; inconclusive means small, poorly fitted or top-dose-only effect; inactive means no such curve, though single readings can be large or run the other way.

SMILES	HP1b chromo inh	JMJD2A Tudor inh	BAZ2B block	L3MBTL1 block	G9a inh
COc1ccc(CC(CC(=O)O)C(=O)NCc2ccccc2)cc1 (stereo not drawn)	.	.	.	.	56.2µM
CCOc1ccc(OCC(=O)NCCS(=O)(=O)N2CCN(c3ccccc3F)CC2)cc1	.	.	.	/	.
O=C(O)CSc1cc(NS(=O)(=O)c2ccc(Br)cc2)c2ccccc2c1O	14.1µM	20µM	35.5µM	/	1.78µM
Cc1ccc2nc(-c3ccc(N4CCOCC4)cc3)c(Nc3ccccc3C)n2c1	?	14µM	10µM	/	13µM
COc1ccc(Cl)cc1NC(=O)CN1C(=O)C(C)(C)c2cc(S(=O)(=O)N3CCCCC3)ccc21	.	.	.	/	.
N#Cc1ccccc1OCCOCCNC1CCCC1	.	?	?	.	10µM
O=C(NC(Cc1ccccc1)C(=O)NC(Cc1ccccc1)C(=O)O)c1ccccc1 (stereo not drawn)	.	.	?	.	28µM
COc1ccc(Br)cc1C1NC(=O)c2c(sc3c2CCN(C)C3)N1 (stereo not drawn)	.	.	.	.	.
COC(=O)c1c(N)sc(Cc2ccccc2)c1C	.	.	?	.	.[0.501 µM]
COc1ccccc1CCNC(=O)CSc1ccc(-c2ccco2)nn1	.	.	50.1µM	/	28.2µM
C[C@H](NC(=O)c1nc[nH]c1C(=O)N[C@@H](Cc1ccccc1)C(=O)OC(C)(C)C)C(=O)OC(C)(C)C	.	.	.	/	.
COC(=O)CN1C(=O)[C@@H]2[C@H](C1=O)[C@@H]1CC(C(=O)OC)=C[C@@H](C(=O)OC)C3C1=C(C(=O)C31CCCCC1)[C@@H]2C (stereo partly drawn)	.	.	/	/	/
COc1ccc(NC(=S)N(CCC(C)C)C2CCN(C(C)C)CC2)cc1	.	.	.	/	.
COc1ccccc1C(=O)NCCC(=O)NCc1ccncc1	.	.	.	.	.
COc1ncc2ncc(=O)n(C3CC3)c2n1	/	/	/	/	.[0.501 µM]
COc1cc(/C=C2\C(=O)ON=C2c2ccccc2)cc(Br)c1O	28µM	25µM	40µM	/	35µM
O=[N+]([O-])c1cccc(/C=N/N=C\c2ccccc2)c1	.	.	.	.	.
O=C(c1ccccc1)N1CCCOC1c1ccccc1 (stereo not drawn)	.	.	/	.	25µM
Cc1ccc(NC(=O)C(C)C(=O)Nc2ccc(C)cc2)cc1	.	.	/	/	.
Cc1nn(Cc2ccccc2)c(C)c1N	.	?	.	.	.
O=C1C(NS(=O)(=O)c2cccs2)=C(N2CCN(c3cccc(Cl)c3)CC2)C(=O)c2ccccc21	?	7.1µM	8.9µM	/	?
Cc1cccc2nc(-c3ccco3)c(Nc3ccc4c(c3)OCCO4)n12	?	56µM	35µM	/	?
CNC(=O)CSc1nc2cc(S(=O)(=O)Nc3ccc(OC)cc3)ccc2o1	.	.	/	/	/
CC(=O)Nc1ccc(OCc2cccc(-c3nc4ccccc4c(=O)n3Cc3ccco3)c2)cc1	/	56µM	/	/	/
CCCC(=O)N(Cc1cc(=O)[nH]c2ccccc12)c1ccc(C)cc1C	.	.	.	/	?
SMILES	HP1b chromo inh	JMJD2A Tudor inh	BAZ2B block	L3MBTL1 block	G9a inh
CC(=O)Nc1cc(O)cc(O)c1	.	.	.	/	.
CCOC(=O)c1ccccc1NC(=O)Cn1c(=O)n(CCC(=O)N2CCc3ccccc3C2)c(=O)c2ccccc21	.	.	.	/	.
COc1cc(NC(=O)Nc2ccccc2)c(OC)cc1NC(=O)CN1CCCCC1	?	40µM	50µM	/	.[12.7 µM]
O=C(NCc1cccs1)c1cccnc1SCCS(=O)(=O)c1ccc(C(F)(F)F)cn1	.	.	.	.	15.8µM
O=C(CSC1=Nc2ccccc2C2=NC(CC(=O)N3CCN(c4ccccc4)CC3)C(=O)N12)NCC1CCCO1 (stereo not drawn)	.	.	.	/	50µM
CCOC(=O)N1C(COCc2ccccc2)C=CCS1(=O)=O (stereo not drawn)	.	.	/	/	/
Cn1nc(C(C)(C)C)cc1C(=O)NN1CCOCC1	.	.	.	/	.
COC(=O)c1c(NC(=O)C2CC2)sc2c1CCN(C(C)=O)C2	.	.	.	.	45µM
Cc1cc(C)n(/N=C\c2c(O)ccc3ccccc23)c(=O)c1C(N)=O	.	89.1µM	.	/	1.12µM
CC(C)c1ccc(-c2nnc3n(CCc4ccccc4)c(=O)c4ccccc4n23)cc1	.	.	.	/	.
Cc1ccccc1-c1nc(CN2CCC(C(=O)NCc3ccccc3Cl)CC2)c(C)o1	.	.	?	/	.
Cc1ccc(NC(=S)NNC(=O)c2c(Cl)c(C)nn2C)cc1	.	.	.	.	1.4µM
COC(=O)c1cc(NC(=O)Cn2ncc3c2-c2ccccc2OC3)cc(C(=O)OC)c1	.	.	.	/	.
COc1cccc(C(=O)NCC(c2ccc(N(C)C)cc2)N2CCc3ccccc32)c1 (stereo not drawn)	10µM	7.9µM	7.9µM	/	10µM
C#CCOCCOCCOCCNc1nc(N2CCN(C(=O)[C@H](CCCCN)n3cc([C@@H](N)CO)nn3)CC2)nc(N2CCN(C(=O)[C@H](CCCCN)n3cc([C@@H](N)CC(C)C)nn3)CC2)n1	.	56µM	/	.	/
C=CCn1c(Cc2ccccc2)n[nH]c1=S	.	3.55µM	.	?	/
Clc1ccc(C2Nc3cccc4cccc(c34)N2)c(Cl)c1	?	35.5µM	/	/	/
O=c1[nH]ncc(N/N=C\c2ccc(O)cc2O)c1Cl	.	.	.	.	.
Cc1nn(C)c(C)c1S(=O)(=O)Nc1ccc2c(c1)OCO2	.	.	?	.	50µM
CCCOc1ccc(C2C(=O)N(C3CCCCCC3)CC(=O)N2Cc2ccc(OC)cc2)cc1OC (stereo not drawn)	.	.	.	/	.
CCN(CC)S(=O)(=O)c1ccc(/C=C/C(=O)OCC(=O)NCc2ccco2)cc1	?	32µM	/	?	/
CC1Cc2ccccc2N1C(=O)CSc1ncccc1C(=O)O (stereo not drawn)	.	.	.	.	79µM
COc1ccc(-n2c(O)c(/C=N/NS(=O)(=O)c3ccc(C)cc3)c3ccccc3c2=O)cc1OC	.	?	?	.	11µM
Cc1ccc(Cn2c(CNS(=O)(=O)c3cccc([N+](=O)[O-])c3)nc3cccnc32)cc1	.	.	.	/	.
O=C(O)CC1Sc2nc3ccccc3n2C1=O (stereo not drawn)	.	.	.	/	45µM
SMILES	HP1b chromo inh	JMJD2A Tudor inh	BAZ2B block	L3MBTL1 block	G9a inh
CCCN(CCC)CCNC(=O)C1CCN(c2nc3ccc(CC)cc3s2)CC1	.	.	.	/	.
COc1cc(/C=N/Nc2ccc(Cl)c(C(=O)O)c2)ccc1OCC(=O)N1C(C)CCCC1C (stereo not drawn)	.	.	.	.	50µM
CCOc1ccc(-c2csc(NC(=O)c3cccc(N4C(=O)CCC4=O)c3)n2)cc1	.	.	.	/	.
Cc1noc(C)c1-c1nccc(NCc2cccs2)n1	/	/	/	/	.[0.501 µM]
CCOC(=O)CSC1=NC(=O)/C(=C\c2ccc(OC(C)=O)cc2)S1	.	.	.	.	39.8µM
Oc1c(Br)cc(Br)cc1/C=N/Nc1ccc(Cl)nn1	.	?	.	/	.[2.33 µM]
CCOc1cc(/C=C2/C(=O)ON=C2C)cc(Br)c1O	.	.	16µM	/	45µM
O=S(=O)(NCc1ccc(F)cc1)c1ccc2[nH]c3c(c2c1)CCCC3	.	?	?	/	8.9µM
